In PubChem BioAssay (NCATS) one finds Potency and activity change, negative = inhibition data, which are given here for 40 compounds.

Records with an inconclusive call do not appear. A call without a number means that no potency is given here. Active and inactive are the calls of the source. Calls come from the whole dose curve; as a rule, active = well fitted curve in the direction sought with a large enough effect; inconclusive = small, poorly fitted or top-dose-only effect, or another doubt; inactive = no such curve, though single readings can be large; an effect the other way counts as inactive or inconclusive.

One assay concerns the target Aldehyde dehydrogenase, mitochondrial (Homo sapiens) (UniProt P05091). Nature of the assay: qHTS for Inhibitors of the Aldehyde Dehydrogenase Family (ALDH2) Primary screen (AID 2061308). Note: nearly all actives have a fitted effect of over 55% in size. Particulars: ALDH2 enzyme inhibition qHTS, 1536-well; series mostly up to 56 µM.
For `O=S(=O)(NC1CCN(S(=O)(=O)c2ccc3c(c2)OCCO3)CC1)c1c(F)cccc1F`, the Potency entry was “inactive”.
`Fc1ccc(-c2ccc(Nc3nc(-c4ccncc4)nc4ccccc34)cc2F)c(F)c1`: the Potency entry was “inactive”.
As to `CCCn1c(-c2ccc(F)cc2)nc2c(NCCCCN(C)C)nc(C)nc21`, the Potency entry was “inactive”.
`Cn1cccc1CN=C1NC2=C(C(=O)CCC2)C(c2[nH]ncc2Cl)N1` (stereo not given): the Potency result is “inactive”.
Still for that read-out and setting: the value for `O=C(NCc1ccccc1)Nc1nnc(-c2ccncc2)s1` was “inactive”.
The same measure, in the same setting: then `Nc1ncnc2c1C(c1ccccc1)c1c(ccc3ccccc13)O2` (stereo not given), with “inactive”; and `O=C(OCC#CCSc1nnc(-c2c[nH]c3ccccc23)o1)c1ccc(F)cc1`, with “inactive”.
On the same count and under the same terms, then `C=CCNc1oc(-c2cccc3ccccc23)nc1C#N`, with “inactive”; and `COc1ccc(-c2nc3ccc(Cl)cc3c(=O)n2Cc2ccccc2)cc1COc1ccc(NC(C)=O)cc1`, with “inactive”.
On to `CCCn1c(C)nc2c(NCCN3CCOCC3)nc(C)nc21`, for which the Potency entry was “inactive”.
Regarding `Cc1ccc(S(=O)(=O)Nc2ccc(Br)cc2C(=O)Nc2nc(-c3ccccc3)cs2)cc1`, the Potency result was “inactive”.
On to `Cc1ccc(S(=O)(=O)Nc2cnccc2C(=O)Nc2nc(-c3ccncc3)cs2)cc1`, for which the Potency entry is “inactive”.
Same read-out and setting: the value for `COC(=O)c1ccc(NC(=O)c2cc(-c3ccc(C)c(C)c3)nc3ccccc23)cc1` was “inactive”; that for `Cc1ccc(-c2cc(C(=O)Nc3ccccc3)c3ccccc3n2)cc1C` was “inactive”; that for `COc1c(NS(=O)(=O)c2ccc(C)cc2)cccc1C(=O)Nc1nc(-c2ccccc2)cs1` was “inactive”.
`O=C1CCc2cc(S(=O)(=O)Nc3cccnc3)ccc2N1`: the Potency entry was “inactive”.
Same read-out and setting: the value for `C=C(C)C(=O)O[C@H]1/C(C=O)=C\CC/C(CO)=C/[C@H]2OC(=O)C(=C)[C@@H]2[C@@H]1OC` was “inactive”; that for `COc1cc(O)c(C(CC(=O)N2CCOCC2)c2ccc(C)cc2)c(OC)c1` (stereo not given) was “inactive”; that for `C#CCOc1cccc(-c2nnc3n2N=C(c2ccc(OC)c(OCC(C)=O)c2)CS3)c1` was “inactive”.
The same measure, in the same setting: then `Cc1ccc(NS(=O)(=O)c2ccc3c(c2)CCC(=O)N3)cc1C`, with “inactive”; and `Fc1cc(Nc2nc(-c3ccncc3)nc3ccccc23)ccc1-c1ccc2[nH]ncc2c1`, with “inactive”.
On to `O=C(OCC#CCSc1nnc(-c2cccc3ccccc23)o1)c1cccc2[nH]ccc12`, for which the Potency entry is “inactive”.
In the case of `O=C1CCCC2=C1C(c1[nH]ncc1Cl)NC(=NCc1ccccc1)N2` (stereo not given), the Potency result was “inactive”.
On to `Cc1cc2c(s1)c1cnn(Cc3ccc(C)c(F)c3)c(=O)c1n2C`, for which the Potency result was “inactive”.
Take `O=C(O)CCCCCNC(=O)CSc1nnc(-c2ccc([S+](=O)([O-])N3CCCC3)cc2)n1-c1ccccc1`: the Potency result was “inactive”.
The same measure, in the same setting: the value for `O=C(OCC#CCSc1nnc(-c2cccc3ccccc23)o1)c1ccsc1` was “inactive”; that for `CSc1cnc(-c2ccccc2C(C)C)nc1NCc1ccc(-c2cccnc2)cc1` was “inactive”.
Same read-out and setting: then `COc1cc(F)c(S(=O)(=O)N2CCN(S(=O)(=O)c3ccc(NC(C)=O)cc3)CC2)c(F)c1`, with “inactive”; and `Cc1cc2c(s1)c1cnn(Cc3cc(Cl)ccc3F)c(=O)c1n2C`, with “inactive”.
Same read-out and setting: then `O=S1(=O)N=C(Oc2cccc(-c3ccccc3)c2)c2ccccc21`, with “inactive”; and `Cc1cc2c(s1)c1cnn(Cc3cc(F)c(F)cc3F)c(=O)c1n2C`, with “inactive”; and `Cc1ccc(Cl)cc1NC(=O)c1nc[nH]c1C(=O)Nc1nc2ccccc2[nH]1`, with “inactive”.
Turning to `COc1cc(O)c(C(CC(=O)N2CCC[C@H](C)C2)c2ccc3c(c2)OCO3)c(OC)c1` (stereo not given in full), the Potency entry is “inactive”.
Same read-out and setting: then `O=S(=O)(Nc1nccs1)c1ccc(NCc2cc(Cl)ccc2O)cc1`, with “inactive”; and `Cc1cc(NS(=O)(=O)CCNC(=O)Cc2ccc(Cl)c(Cl)c2)no1`, with “inactive”.
For `CCC(OC(=O)c1ccc(S(C)(=O)=O)c([N+](=O)[O-])c1)C(=O)NC1C2CC3CC(C2)CC1C3` (stereo not given), the Potency result is “inactive”.
Take `CS(=O)(=O)c1ccc(C(=O)OCC(=O)N2CCC(c3ccccc3)CC2)cc1[N+](=O)[O-]`: the Potency result was “inactive”.
Same read-out and setting: then `O=C(Nc1ccc2sccc2c1)Nc1nnc(-c2ccncc2)s1`, with “inactive”.
In the case of `CC1(C)CC[C@]2(C(=O)O)CC[C@]3(C)C(=CCC4[C@@]5(C)CC[C@H](O[C@@H]6O[C@H](C(=O)O)[C@@H](O)[C@H](O[C@@H]7O[C@H](CO)[C@H](O)[C@H](O)[C@H]7O)[C@H]6O[C@@H]6O[C@H](CO)[C@@H](O)[C@H](O)[C@H]6O)C(C)(C)C5CC[C@]43C)[C@@H]2C1` (stereo not given in full), the activity change, negative = inhibition is -3.97% [at 11.2 µM] (inactive).
In the case of `N#Cc1nc(NCCCO)nc(Nc2ccccc2)n1`, the Potency entry is “inactive”.

For another assay, the target named is Retinaldehyde dehydrogenase 3 (Homo sapiens) (UniProt P47895). Nature of the assay: qHTS for Inhibitors of the Aldehyde Dehydrogenase Family (ALDH1A3) Primary screen (AID 2061315). Particulars: ALDH inhibition qHTS; series mostly up to 56 µM.
In the case of `O=S(=O)(NC1CCN(S(=O)(=O)c2ccc3c(c2)OCCO3)CC1)c1c(F)cccc1F`, the Potency entry is “inactive”.
On the same count and under the same terms, the value for `Fc1ccc(-c2ccc(Nc3nc(-c4ccncc4)nc4ccccc34)cc2F)c(F)c1` was “inactive”; that for `CCCn1c(-c2ccc(F)cc2)nc2c(NCCCCN(C)C)nc(C)nc21` was “inactive”; that for `Cn1cccc1CN=C1NC2=C(C(=O)CCC2)C(c2[nH]ncc2Cl)N1` (stereo not given) was “inactive”.
Same read-out and setting: the value for `O=C(NCc1ccccc1)Nc1nnc(-c2ccncc2)s1` was “inactive”; that for `Nc1ncnc2c1C(c1ccccc1)c1c(ccc3ccccc13)O2` (stereo not given) was “inactive”; that for `O=C(OCC#CCSc1nnc(-c2c[nH]c3ccccc23)o1)c1ccc(F)cc1` was “inactive”.
Regarding `C=CCNc1oc(-c2cccc3ccccc23)nc1C#N`, the Potency result is “inactive”.
Turning to `COc1ccc(-c2nc3ccc(Cl)cc3c(=O)n2Cc2ccccc2)cc1COc1ccc(NC(C)=O)cc1`, the Potency entry was “inactive”.
On to `CCCn1c(C)nc2c(NCCN3CCOCC3)nc(C)nc21`, for which the Potency entry is “inactive”.
As for `Cc1ccc(S(=O)(=O)Nc2ccc(Br)cc2C(=O)Nc2nc(-c3ccccc3)cs2)cc1`, the Potency result is “inactive”.
On the same count and under the same terms, the value for `Cc1ccc(S(=O)(=O)Nc2cnccc2C(=O)Nc2nc(-c3ccncc3)cs2)cc1` was “inactive”; that for `COC(=O)c1ccc(NC(=O)c2cc(-c3ccc(C)c(C)c3)nc3ccccc23)cc1` was “inactive”; that for `Cc1ccc(-c2cc(C(=O)Nc3ccccc3)c3ccccc3n2)cc1C` was “inactive”.
Same read-out and setting: the value for `COc1c(NS(=O)(=O)c2ccc(C)cc2)cccc1C(=O)Nc1nc(-c2ccccc2)cs1` was “inactive”; that for `O=C1CCc2cc(S(=O)(=O)Nc3cccnc3)ccc2N1` was “inactive”; that for `C=C(C)C(=O)O[C@H]1/C(C=O)=C\CC/C(CO)=C/[C@H]2OC(=O)C(=C)[C@@H]2[C@@H]1OC` was “inactive”.
On the same count and under the same terms, then `COc1cc(O)c(C(CC(=O)N2CCOCC2)c2ccc(C)cc2)c(OC)c1` (stereo not given), with “inactive”; and `C#CCOc1cccc(-c2nnc3n2N=C(c2ccc(OC)c(OCC(C)=O)c2)CS3)c1`, with “inactive”; and `Cc1ccc(NS(=O)(=O)c2ccc3c(c2)CCC(=O)N3)cc1C`, with “inactive”.
Consider `Fc1cc(Nc2nc(-c3ccncc3)nc3ccccc23)ccc1-c1ccc2[nH]ncc2c1`, for which the Potency entry was “inactive”.
Still for that read-out and setting: then `O=C(OCC#CCSc1nnc(-c2cccc3ccccc23)o1)c1cccc2[nH]ccc12`, with “inactive”.
On the same count and under the same terms, then `O=C1CCCC2=C1C(c1[nH]ncc1Cl)NC(=NCc1ccccc1)N2` (stereo not given), with “inactive”; and `Cc1cc2c(s1)c1cnn(Cc3ccc(C)c(F)c3)c(=O)c1n2C`, with “inactive”; and `O=C(O)CCCCCNC(=O)CSc1nnc(-c2ccc([S+](=O)([O-])N3CCCC3)cc2)n1-c1ccccc1`, with “inactive”.
The same measure, in the same setting: the value for `O=C(OCC#CCSc1nnc(-c2cccc3ccccc23)o1)c1ccsc1` was “inactive”; that for `CSc1cnc(-c2ccccc2C(C)C)nc1NCc1ccc(-c2cccnc2)cc1` was “inactive”; that for `COc1cc(F)c(S(=O)(=O)N2CCN(S(=O)(=O)c3ccc(NC(C)=O)cc3)CC2)c(F)c1` was “inactive”.
For `Cc1cc2c(s1)c1cnn(Cc3cc(Cl)ccc3F)c(=O)c1n2C`, the Potency result was “inactive”.
Still for that read-out and setting: the value for `O=S1(=O)N=C(Oc2cccc(-c3ccccc3)c2)c2ccccc21` was “inactive”; that for `Cc1cc2c(s1)c1cnn(Cc3cc(F)c(F)cc3F)c(=O)c1n2C` was “inactive”; that for `Cc1ccc(Cl)cc1NC(=O)c1nc[nH]c1C(=O)Nc1nc2ccccc2[nH]1` was “inactive”.
Consider `COc1cc(O)c(C(CC(=O)N2CCC[C@H](C)C2)c2ccc3c(c2)OCO3)c(OC)c1` (stereo not given in full), for which the Potency result was “inactive”.
Same read-out and setting: the value for `O=S(=O)(Nc1nccs1)c1ccc(NCc2cc(Cl)ccc2O)cc1` was “inactive”; that for `Cc1cc(NS(=O)(=O)CCNC(=O)Cc2ccc(Cl)c(Cl)c2)no1` was “inactive”.
Turning to `CCC(OC(=O)c1ccc(S(C)(=O)=O)c([N+](=O)[O-])c1)C(=O)NC1C2CC3CC(C2)CC1C3` (stereo not given), the Potency result is “inactive”.
On the same count and under the same terms, the value for `CS(=O)(=O)c1ccc(C(=O)OCC(=O)N2CCC(c3ccccc3)CC2)cc1[N+](=O)[O-]` was “inactive”.
Still for that read-out and setting: the value for `O=C(Nc1ccc2sccc2c1)Nc1nnc(-c2ccncc2)s1` was “inactive”.
For the compound `CC1(C)CC[C@]2(C(=O)O)CC[C@]3(C)C(=CCC4[C@@]5(C)CC[C@H](O[C@@H]6O[C@H](C(=O)O)[C@@H](O)[C@H](O[C@@H]7O[C@H](CO)[C@H](O)[C@H](O)[C@H]7O)[C@H]6O[C@@H]6O[C@H](CO)[C@@H](O)[C@H](O)[C@H]6O)C(C)(C)C5CC[C@]43C)[C@@H]2C1` (stereo not given in full), the activity change, negative = inhibition was 11.9% [at 11.2 µM] (inactive).
As to `N#Cc1nc(NCCCO)nc(Nc2ccccc2)n1`, the Potency entry was “inactive”.
